# Results filed as inconclusive are left out. A call without a number means that no potency is given here. The source made the active and inactive calls. Unless noted, calls come from the whole dose curve; as a rule, active = well fitted curve in the direction sought with a large enough effect in the repeat runs; inconclusive = weak or mixed curves; inactive = no such curve, though single readings can be large; an effect the other way counts as inactive or inconclusive.
# Tests used:
# [1] = Human pregnane X receptor (PXR) small molecule agonists, qHTS cell viability counter screen (AID 1346977); details: PXR-Luc HepG2 viability, CellTiter-Fluor, 24 h; series mostly up to 92.4 µM; note: nearly all actives have a fitted effect of over 50% in size
# Summary of the method: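 Viability counter screen: CellTiter-Fluor signal in PXR-Luc HepG2 cells, 24hr compound exposure, 37C, 5% CO2.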
# [2] = Caspase-3/7 induction in CHO-K1 cells by small molecules, qHTS cell viability counter screen (AID 1346979); details: CellTiter-Fluor fluorescence, 17 h; series mostly up to 92.4 µM; note: nearly all actives have a fitted effect of over 35% in size
# Summary of the method: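 Viability readout by fluorescence (CellTiter-Fluor) on wild-type CHO-K1 cells exposed for 16hr at 37C and 5% CO2 to compounds delivered in DMSO; reagent incubated 1hr before reading.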
# [3] = Caspase-3/7 induction in CHO-K1 cells by small molecules, qHTS assay (AID 1346980); details: CHO-K1 caspase-3/7 induction, Caspase-Glo luminescence, 17 h; series mostly up to 92.4 µM; note: nearly all actives have a fitted effect of over 15% in size
# Summary of the method: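 Wild-type cells were seeded at 1,500 per well and settled 5 hr at 37 C, 5% CO2, then exposed to DMSO-dissolved compounds for 17 hr. Caspase-Glo 3/7 reagent was added, and luminescence was read after 30min at room temperature.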
# [4] = Caspase-3/7 induction in HepG2 cells by small molecules, qHTS cell viability counter screen (AID 1346981); details: CellTiter-Fluor fluorescence, 17 h; series mostly up to 92.4 µM; note: nearly all actives have a fitted effect of over 30% in size
# Summary of the method: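 Wild-type HepG2 cells, 2,000/well, settled 5 hr at 37 C, 5% CO2 before compound addition. Viability read by CellTiter-Fluor fluorescence, reagent added after 16 hr compound exposure, then 1 hr at 37C, in the same wells as the caspase read.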
# [5] = target: Nuclear receptor subfamily 1 group I member 2 (Homo sapiens) (UniProt O75469); assay: Human pregnane X receptor (PXR) small molecule agonists, qHTS assay (AID 1346982); details: PXR-Luc HepG2, CYP3A4 luciferase reporter, 24 h; series mostly up to 92.4 µM; note: nearly all actives have a fitted effect of over 35% in size; note: potency is the fitted concentration of half-maximal effect
# Nuclear receptor subfamily 1 group I member 2 (Homo sapiens), sequence (O75469 whole entry, looked up): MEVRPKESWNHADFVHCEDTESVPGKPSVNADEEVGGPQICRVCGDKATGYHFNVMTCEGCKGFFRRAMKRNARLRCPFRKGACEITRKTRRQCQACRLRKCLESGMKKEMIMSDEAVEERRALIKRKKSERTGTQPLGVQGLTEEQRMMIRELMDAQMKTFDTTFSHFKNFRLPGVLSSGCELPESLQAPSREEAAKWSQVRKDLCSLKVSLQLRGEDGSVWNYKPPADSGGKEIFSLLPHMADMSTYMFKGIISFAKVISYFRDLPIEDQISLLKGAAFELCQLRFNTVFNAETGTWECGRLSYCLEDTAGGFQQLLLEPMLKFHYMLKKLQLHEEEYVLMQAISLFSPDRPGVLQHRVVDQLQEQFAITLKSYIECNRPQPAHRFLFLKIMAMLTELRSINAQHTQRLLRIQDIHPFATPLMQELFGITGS
# Summary of the method: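 PXR-Luc HepG2 reporter cells (CYP3A4-driven luciferase) in 5% charcoal-stripped FBS medium, plated 5 h before compound addition, then treated 24 h at 37C. Luciferase read by ONE-Glo luminescence after 30 min at room temperature.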
# [6] = target: Nuclear receptor subfamily 1 group I member 2 (Homo sapiens) (UniProt O75469); assay: CYP3A4 induction through human pregnane X receptor (PXR) by small molecules, qHTS assay (AID 1346984); details: DPX-2 HepG2 PXR, CYP3A4-luciferin luminescence, 24 h; series mostly up to 46.1 µM; note: nearly all actives have a fitted effect of over 40% in size
# Summary of the method: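 DPX-2 HepG2 cells carrying a PXR response element and CYP3A4-promoter luciferase construct, treated with compounds 24 hr at 37C. Then P450-Glo CYP3A4 Luciferin-IPA substrate (3uM final) for 3 hr at 37C, One-Glo added, luminescence read.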
# [7] = target: Nuclear receptor subfamily 1 group I member 2 (Homo sapiens) (UniProt O75469); assay: Human pregnane X receptor (PXR) activation by small molecules, qHTS assay (AID 1346985); details: DPX-2 HepG2 CYP3A4-luciferase, 24 h; series mostly up to 38.3 µM; note: nearly all actives have a fitted effect of over 40% in size
# Summary of the method: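 DPX-2 cells (HepG2 co-transfected with a PXR response element and a CYP3A4-promoter luciferase construct) were seeded at 2,000 per well, rested 5 hr at 37C, then exposed to DMSO-dissolved compounds for 24 hr. Activation was read as luciferase luminescence.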
# [8] = target: Acetylcholinesterase (Homo sapiens) (UniProt P22303); assay: Acetylcholinesterase (AChE) small molecule antagonists: colormetric cell-based qHTS assay (AID 1347395; calls by dose curve; note: nearly all actives have a fitted effect of over 30% in size; note: potency is the fitted concentration of half-maximal effect); details: SH-SY5Y cells AChE activity, colorimetric (Ellman); series mostly up to 115 µM
# Acetylcholinesterase (Homo sapiens), sequence (P22303 whole entry, looked up): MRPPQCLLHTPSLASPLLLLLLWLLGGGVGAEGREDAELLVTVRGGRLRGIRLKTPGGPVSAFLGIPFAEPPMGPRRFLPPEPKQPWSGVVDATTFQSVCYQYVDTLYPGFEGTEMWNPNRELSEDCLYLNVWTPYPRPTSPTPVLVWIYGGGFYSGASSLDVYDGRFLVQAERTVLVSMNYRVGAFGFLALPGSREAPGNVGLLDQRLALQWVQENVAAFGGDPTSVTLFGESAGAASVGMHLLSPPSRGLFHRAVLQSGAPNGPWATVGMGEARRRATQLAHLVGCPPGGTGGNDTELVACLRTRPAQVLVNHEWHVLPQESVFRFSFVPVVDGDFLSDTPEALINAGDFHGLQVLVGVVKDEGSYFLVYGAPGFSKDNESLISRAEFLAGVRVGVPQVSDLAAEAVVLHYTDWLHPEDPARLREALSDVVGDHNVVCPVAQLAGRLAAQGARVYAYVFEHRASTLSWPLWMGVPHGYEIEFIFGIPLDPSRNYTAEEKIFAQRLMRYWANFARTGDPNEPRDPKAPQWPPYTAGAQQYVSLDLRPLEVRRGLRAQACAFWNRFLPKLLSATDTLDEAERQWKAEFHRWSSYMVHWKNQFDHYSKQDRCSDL
# Summary of the method: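 Homogeneous whole-cell format. SH-SY5Y cells seeded overnight, dosed with compound (30 min, 37 C, 5% CO2), then given DTNB/acetylthiocholine cocktail for 90 min at 37 C; colorimetric signal.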
# [9] = target: Acetylcholinesterase (Homo sapiens) (UniProt P22303); assay: Acetylcholinesterase (AChE) small molecule antagonists: enzyme-based qHTS assay (AID 1347397; calls by dose curve; note: nearly all actives have a fitted effect of over 55% in size); details: Potency: AChE enzyme activity inhibition; outcome: AChE enzyme activity inhibition; series mostly up to 115 µM
# Summary of the method: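 Recombinant human AChE, dispensed at 50 mU/mL, was preincubated with Tox21 10K compounds or DMSO vehicle for 30 min at room temperature. DTNB plus acetylthiocholine was then added, and thiocholine was measured colorimetrically after a further 10 min.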
# [10] = target: Acetylcholinesterase (Homo sapiens) (UniProt P22303); assay: Acetylcholinesterase (AChE) small molecule antagonists: fluorescence cell-based qHTS assay (AID 1347398; calls by dose curve; note: nearly all actives have a fitted effect of over 50% in size; note: potency is the fitted concentration of half-maximal effect); details: SH-SY5Y cells; Potency: AChE activity; outcome: AChE activity; series mostly up to 115 µM
# Summary of the method: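 Human SH-SY5Y cells were plated overnight at 37 C, exposed to compound for 30 min at 37 C, 5% CO2, then given acetylthiocholine plus Thiolite Green for 40 min at room temperature; thiocholine fluorescence (Ex/Em 490/520 nm) reports endogenous AChE activity.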
# [11] = target: Acetylcholinesterase (Homo sapiens) (UniProt P22303); assay: Acetylcholinesterase (AChE) small molecule antagonists: enzyme-based qHTS assay with human liver microsomes (AID 1347399; calls by dose curve; note: nearly all actives have a fitted effect of over 60% in size; note: potency is the fitted concentration of half-maximal effect); details: Potency: qHTS inhibition; outcome: qHTS inhibition; series mostly up to 115 µM
# Summary of the method: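 Recombinant human AChE (50 mU/mL in the enzyme mix) and human liver microsomes (0.25 mg/mL final) were preincubated with compound and NADPH (0.25 mg/mL final) for 30 min at 37 C. Acetylthiocholine/DTNB was then added; thiocholine was read colorimetrically after 10 min at room temperature.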
# [12] = target: Cytochrome P450 2C19 (Homo sapiens) (UniProt P33261); assay: Cytochrome P450 Family 2 Subfamily C Member 19 (CYP2C19) small molecule antagonists: luciferase reporter qHTS assay (AID 1671197); details: P450-Glo CYP2C19 enzyme, luciferin luminescence, 1 h; series mostly up to 115 µM; note: nearly all actives have a fitted effect of over 65% in size; note: potency is the fitted concentration of half-maximal effect
# Cytochrome P450 2C19 (Homo sapiens), sequence (P33261 whole entry, looked up): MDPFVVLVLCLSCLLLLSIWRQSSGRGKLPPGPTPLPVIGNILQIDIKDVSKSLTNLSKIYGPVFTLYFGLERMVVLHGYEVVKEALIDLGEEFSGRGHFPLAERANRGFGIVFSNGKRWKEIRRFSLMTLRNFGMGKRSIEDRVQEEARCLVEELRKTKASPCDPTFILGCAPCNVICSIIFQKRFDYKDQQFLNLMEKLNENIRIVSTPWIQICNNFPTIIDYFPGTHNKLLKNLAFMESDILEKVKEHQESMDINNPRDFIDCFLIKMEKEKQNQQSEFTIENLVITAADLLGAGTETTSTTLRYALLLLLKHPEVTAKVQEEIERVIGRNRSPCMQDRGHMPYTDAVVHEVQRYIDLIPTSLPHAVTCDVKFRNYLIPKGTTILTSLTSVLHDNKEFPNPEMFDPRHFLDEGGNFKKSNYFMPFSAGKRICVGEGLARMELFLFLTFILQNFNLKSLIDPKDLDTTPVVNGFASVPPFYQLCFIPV
# Summary of the method: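 Luminescent readout of CYP2C19 activity: luciferin product detected 20 min after adding detection reagent. Before that, compound and enzyme-substrate mix preincubated 10 min at room temperature; NADPH-regenerating system started a 1 h, 37C reaction. Ketoconazole as positive control.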
# [13] = target: Cytochrome P450 2C9 (Homo sapiens) (UniProt P11712); assay: Cytochrome P450 Family 2 Subfamily C Member 9 (CYP2C9) small molecule antagonists: luciferase reporter qHTS assay (AID 1671198); details: P450-Glo CYP2C9 enzyme assay, luciferin luminescence; series mostly up to 115 µM; note: nearly all actives have a fitted effect of over 50% in size; note: potency is the fitted concentration of half-maximal effect
# Summary of the method: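 CYP2C9 activity was measured with a P450-Glo proluciferin substrate. Enzyme–substrate mix was held with compound for 10 min at room temperature, then NADPH regeneration solution was added for 1 h at 37C. Luciferin product was read as luminescence.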
# [14] = target: Cytochrome P450 1A2 (Homo sapiens) (UniProt P05177); assay: Cytochrome P450 Family 1 Subfamily A Member 2 (CYP1A2) small molecule antagonists: luciferase reporter qHTS assay (AID 1671199); details: P450-Glo CYP1A2 enzyme, luciferin luminescence, 1 h; series mostly up to 115 µM; note: nearly all actives have a fitted effect of over 50% in size; note: potency is the fitted concentration of half-maximal effect
# Cytochrome P450 1A2 (Homo sapiens), sequence (P05177 whole entry, looked up): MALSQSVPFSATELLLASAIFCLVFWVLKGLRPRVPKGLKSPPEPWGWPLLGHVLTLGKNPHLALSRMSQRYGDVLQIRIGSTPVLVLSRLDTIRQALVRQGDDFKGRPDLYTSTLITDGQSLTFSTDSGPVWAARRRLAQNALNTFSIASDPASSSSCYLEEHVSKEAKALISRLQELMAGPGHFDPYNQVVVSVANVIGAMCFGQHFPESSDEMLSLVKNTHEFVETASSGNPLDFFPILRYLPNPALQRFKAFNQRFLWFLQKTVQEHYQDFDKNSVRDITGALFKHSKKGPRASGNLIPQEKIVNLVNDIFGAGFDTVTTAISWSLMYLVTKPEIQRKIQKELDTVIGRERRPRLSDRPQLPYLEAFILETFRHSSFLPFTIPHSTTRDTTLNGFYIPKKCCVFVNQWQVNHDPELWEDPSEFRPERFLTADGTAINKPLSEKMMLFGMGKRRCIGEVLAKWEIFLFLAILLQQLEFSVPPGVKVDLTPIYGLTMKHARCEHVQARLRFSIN
# Summary of the method: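 P450-Glo CYP1A2 enzyme–proluciferin substrate mix with compound 10 min at room temperature, then NADPH regeneration 1 h at room temperature. Luciferin detection reagent added, luminescence read after 20 min; furafylline positive control.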
# [15] = target: Voltage-gated inwardly rectifying potassium channel KCNH2 (Homo sapiens) (UniProt Q12809); assay: Human Ether-a-go-go-Related Gene (hERG) channel small molecule antagonists: fluorescence cell-based qHTS assay (AID 1671200); details: hERG-U2OS cells, FluxOR thallium flux fluorescence; series mostly up to 76.8 µM
# Voltage-gated inwardly rectifying potassium channel KCNH2 (Homo sapiens), sequence (Q12809 whole entry, looked up): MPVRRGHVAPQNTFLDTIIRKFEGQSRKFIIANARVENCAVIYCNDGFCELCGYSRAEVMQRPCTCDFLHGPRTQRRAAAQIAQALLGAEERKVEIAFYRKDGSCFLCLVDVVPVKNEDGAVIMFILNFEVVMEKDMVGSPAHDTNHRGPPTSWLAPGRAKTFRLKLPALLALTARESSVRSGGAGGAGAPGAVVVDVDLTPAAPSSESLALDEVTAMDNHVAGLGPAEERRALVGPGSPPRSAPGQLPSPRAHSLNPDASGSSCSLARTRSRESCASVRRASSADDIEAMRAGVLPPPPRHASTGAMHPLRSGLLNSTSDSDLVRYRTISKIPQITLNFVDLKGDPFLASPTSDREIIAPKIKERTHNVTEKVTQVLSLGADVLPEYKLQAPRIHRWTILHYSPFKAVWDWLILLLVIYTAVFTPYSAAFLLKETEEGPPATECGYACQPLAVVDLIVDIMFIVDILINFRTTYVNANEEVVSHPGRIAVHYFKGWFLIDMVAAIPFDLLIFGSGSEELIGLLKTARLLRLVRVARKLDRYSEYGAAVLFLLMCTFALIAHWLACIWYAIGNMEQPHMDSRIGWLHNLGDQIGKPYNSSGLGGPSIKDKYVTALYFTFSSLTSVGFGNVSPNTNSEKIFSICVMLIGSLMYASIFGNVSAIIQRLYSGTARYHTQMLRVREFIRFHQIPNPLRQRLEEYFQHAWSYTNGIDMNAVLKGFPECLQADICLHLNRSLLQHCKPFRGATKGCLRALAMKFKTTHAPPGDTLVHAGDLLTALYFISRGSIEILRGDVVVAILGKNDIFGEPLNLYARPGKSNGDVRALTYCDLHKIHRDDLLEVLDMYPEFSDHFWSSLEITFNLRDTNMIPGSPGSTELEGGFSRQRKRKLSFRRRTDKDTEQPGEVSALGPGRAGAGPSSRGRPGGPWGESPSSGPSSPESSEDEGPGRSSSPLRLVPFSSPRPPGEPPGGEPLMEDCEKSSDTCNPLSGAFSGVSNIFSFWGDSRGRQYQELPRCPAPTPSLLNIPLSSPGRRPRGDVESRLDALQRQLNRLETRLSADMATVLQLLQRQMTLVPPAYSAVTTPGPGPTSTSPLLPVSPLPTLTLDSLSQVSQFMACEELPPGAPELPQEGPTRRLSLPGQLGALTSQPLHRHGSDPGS
# Summary of the method: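 Thallium served as the potassium surrogate; its influx into dye-loaded U2OS cells carrying the channel was measured by fluorescence over 2 min.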
# [16] = target: Cytochrome P450 3A4 (Homo sapiens) (UniProt P08684); assay: Cytochrome P450 Family 3 Subfamily A Member 4 (CYP3A4) small molecule antagonists: luciferase reporter qHTS assay (AID 1671201); details: P450-Glo CYP3A4 enzyme, luciferin luminescence, 1 h; series mostly up to 115 µM; note: nearly all actives have a fitted effect of over 50% in size; note: potency is the fitted concentration of half-maximal effect
# Cytochrome P450 3A4 (Homo sapiens), sequence (P08684 whole entry, looked up): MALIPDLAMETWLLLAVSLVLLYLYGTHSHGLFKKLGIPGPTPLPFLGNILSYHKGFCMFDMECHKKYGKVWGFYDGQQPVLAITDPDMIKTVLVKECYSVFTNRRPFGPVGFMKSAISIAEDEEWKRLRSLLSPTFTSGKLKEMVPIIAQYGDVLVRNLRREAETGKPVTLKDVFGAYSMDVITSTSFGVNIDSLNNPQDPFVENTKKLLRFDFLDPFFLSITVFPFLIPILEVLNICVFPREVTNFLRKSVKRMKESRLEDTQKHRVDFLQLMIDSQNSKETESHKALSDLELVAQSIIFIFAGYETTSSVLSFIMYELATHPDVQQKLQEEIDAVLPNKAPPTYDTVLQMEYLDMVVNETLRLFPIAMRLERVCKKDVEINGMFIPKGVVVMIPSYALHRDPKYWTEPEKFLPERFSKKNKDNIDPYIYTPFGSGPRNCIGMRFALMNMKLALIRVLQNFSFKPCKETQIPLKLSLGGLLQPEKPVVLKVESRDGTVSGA
# Summary of the method: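 Relative luminescence units after 20 min with luciferin detection reagent served as read-out. Beforehand, CYP3A4 turned over a proluciferin substrate for 1 h at room temperature with NADPH regeneration, following 10 min compound preincubation.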
# [17] = target: Cytochrome P450 2D6 (Homo sapiens) (UniProt P10635); assay: Cytochrome P450 Family 2 Subfamily D Member 6 (CYP2D6) small molecule antagonists: luciferase reporter qHTS assay (AID 1671196); details: P450-Glo CYP2D6 enzyme assay, luciferin luminescence, 1 h; series mostly up to 115 µM; note: nearly all actives have a fitted effect of over 50% in size; note: potency is the fitted concentration of half-maximal effect
# Cytochrome P450 2D6 (Homo sapiens), sequence (P10635 whole entry, looked up): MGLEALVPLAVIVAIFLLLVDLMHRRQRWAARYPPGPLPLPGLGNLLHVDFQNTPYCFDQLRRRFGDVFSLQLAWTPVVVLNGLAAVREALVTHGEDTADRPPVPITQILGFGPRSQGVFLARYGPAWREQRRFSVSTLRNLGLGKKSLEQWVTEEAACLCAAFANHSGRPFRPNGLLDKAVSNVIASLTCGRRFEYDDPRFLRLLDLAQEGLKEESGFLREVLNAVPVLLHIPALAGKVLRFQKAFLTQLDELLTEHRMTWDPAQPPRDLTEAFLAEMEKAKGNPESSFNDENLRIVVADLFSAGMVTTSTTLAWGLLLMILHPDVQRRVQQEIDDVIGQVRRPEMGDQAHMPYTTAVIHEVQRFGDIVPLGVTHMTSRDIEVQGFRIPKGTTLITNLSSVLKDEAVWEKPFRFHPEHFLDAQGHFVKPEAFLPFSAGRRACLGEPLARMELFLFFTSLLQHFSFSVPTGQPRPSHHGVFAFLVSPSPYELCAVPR
# Summary of the method: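 Cell-free P450-Glo system: CYP2D6 with proluciferin substrate was pre-incubated with compound for 10 min, then reacted with NADPH regeneration for 1 h at room temperature. Luciferin product was detected after 20 min, and data were reported as relative luminescence units.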
# [18] = Caspase-3/7 induction in HepG2 cells by small molecules, qHTS assay (AID 1346978); details: HepG2 caspase-3/7 activation, Caspase-Glo luminescence, 17 h; series mostly up to 92.4 µM; note: nearly all actives have a fitted effect of over 15% in size
# Summary of the method: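 Wild-type HepG2 cells (2,000/well) were settled 5 h at 37 C, 5% CO2, then exposed to compounds in DMSO for 17 h. Caspase-3/7 activity was read by luminescence 30 min after adding Caspase-Glo 3/7 reagent at room temperature.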
# [19] = target: Nuclear receptor subfamily 1 group I member 2 (Rattus norvegicus) (UniProt Q9R1A7); assay: Rat pregnane X receptor (rPXR) activation by small molecules, qHTS assay (AID 1346983); details: rPXR luciferase reporter cells, One-Glo luminescence, 24 h; stronger effect = higher value; note: nearly all actives have a fitted effect of over 20% in size
# Nuclear receptor subfamily 1 group I member 2 (Rattus norvegicus), sequence (Q9R1A7 whole entry, looked up): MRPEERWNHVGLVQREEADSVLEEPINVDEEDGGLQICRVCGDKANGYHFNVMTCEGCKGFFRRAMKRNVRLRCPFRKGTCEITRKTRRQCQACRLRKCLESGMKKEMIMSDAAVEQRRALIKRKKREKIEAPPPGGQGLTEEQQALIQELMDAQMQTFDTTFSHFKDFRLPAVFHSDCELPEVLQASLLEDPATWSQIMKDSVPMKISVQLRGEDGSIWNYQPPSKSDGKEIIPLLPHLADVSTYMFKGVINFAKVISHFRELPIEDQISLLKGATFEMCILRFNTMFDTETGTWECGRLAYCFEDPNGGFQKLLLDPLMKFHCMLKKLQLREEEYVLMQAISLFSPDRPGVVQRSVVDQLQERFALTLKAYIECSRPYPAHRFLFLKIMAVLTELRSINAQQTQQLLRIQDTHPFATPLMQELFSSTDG
# Summary of the method: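 Cell-based rPXR luciferase reporter assay, 2,000 cells per well, rested 5hr at 37 C before compound addition in DMSO, then 24 hr at 37 C. One-Glo reagent was added and luminescence read after 30 min at room temperature.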
Structure (SMILES),Potency [1],Potency [2],Potency [3],Potency [4],Potency [5],outcome [6],Potency [7],Potency [8],Potency [9],Potency [10],Potency [11],Potency [12],Potency [13],Potency [14],Potency [15],Potency [16],Potency [17],Potency [18],max activation [19]
Cc1ccccc1,inactive,inactive,inactive,inactive,inactive,inactive,inactive,inactive,inactive,inactive,inactive,inactive,inactive,inactive,inactive,inactive,–,–,–
CCOC(=O)c1cn2nc(OP(=S)(OCC)OCC)cc2nc1C,inactive,–,inactive,inactive,30.6 µM (active),–,–,35.6 µM (active),–,39.9 µM (active),2 µM (active),–,5.03 µM (active),8.94 µM (active),–,28.3 µM (active),25.2 µM (active),–,–
CC(C)(C)NCC(O)c1ccccc1Cl (stereo not given),–,inactive,inactive,inactive,inactive,inactive,inactive,inactive,–,inactive,inactive,–,inactive,–,inactive,inactive,9.77 µM (active),inactive,-2.03% (inactive)
OCCSSCCO,inactive,inactive,inactive,inactive,–,–,–,inactive,inactive,inactive,inactive,–,–,–,inactive,inactive,–,–,–
CC[N+]1(C)CCCC(OC(=O)C(O)(c2ccccc2)c2ccccc2)C1 (stereo not given),–,inactive,inactive,inactive,inactive,inactive,inactive,inactive,inactive,inactive,inactive,inactive,–,–,inactive,inactive,2.75 µM (active),inactive,2.38% (inactive)
CC(Oc1cccc(Cl)c1)C(=O)O (stereo not given),–,inactive,inactive,inactive,inactive,–,–,inactive,inactive,inactive,inactive,inactive,–,–,inactive,inactive,inactive,inactive,–
CN(C1CCCCC1)C1CCCCC1,–,inactive,inactive,inactive,inactive,–,–,inactive,inactive,inactive,inactive,–,–,inactive,inactive,inactive,3.17 µM (active),inactive,–
NNCCO,inactive,inactive,inactive,inactive,–,–,–,inactive,inactive,inactive,inactive,inactive,inactive,inactive,inactive,inactive,inactive,–,–
C=CCOCC1CO1 (stereo not given),–,inactive,inactive,inactive,inactive,–,–,inactive,inactive,inactive,inactive,–,inactive,–,inactive,30.9 µM (active),inactive,inactive,–
Clc1ccc(Cl)c(Cl)c1,inactive,inactive,inactive,inactive,–,–,–,–,–,–,–,–,–,–,inactive,–,–,–,–
CCCCC(CC)COC(=O)c1c(Br)c(Br)c(Br)c(Br)c1C(=O)OCC(CC)CCCC (stereo not given),inactive,inactive,inactive,inactive,–,–,–,inactive,inactive,inactive,inactive,–,inactive,inactive,inactive,inactive,inactive,–,–
C=CC(C)(CCC=C(C)C)OC(=O)c1ccccc1N (stereo not given),inactive,inactive,inactive,inactive,–,–,–,–,–,–,–,–,–,–,inactive,–,–,–,–
C=C(C)C(=O)OCCCCOC(=O)C(=C)C,inactive,inactive,inactive,inactive,inactive,–,–,inactive,–,inactive,inactive,7.96 µM (active),39.9 µM (active),–,inactive,inactive,–,–,–
CCCCCBr,inactive,inactive,inactive,inactive,–,–,–,inactive,inactive,inactive,inactive,inactive,inactive,inactive,inactive,inactive,inactive,–,–
O=C(O)c1ccc(=O)[nH]c1,inactive,–,inactive,inactive,inactive,–,–,inactive,inactive,inactive,inactive,inactive,inactive,inactive,inactive,inactive,–,–,–
OC[P+](CO)(CO)CO,–,inactive,inactive,inactive,61.8 µM (active),–,–,inactive,inactive,inactive,inactive,inactive,inactive,–,inactive,inactive,inactive,inactive,–
O=C(O)CCCOc1ccc(Cl)cc1Cl,inactive,inactive,inactive,inactive,–,–,–,–,–,–,–,–,–,–,inactive,–,–,–,–
CCC1(CC)C(=O)NC(=O)NC1=O,–,inactive,inactive,inactive,inactive,inactive,inactive,inactive,inactive,inactive,inactive,–,inactive,inactive,inactive,inactive,–,inactive,0.212% (inactive)
CCOP(=S)(S)OCC,inactive,inactive,inactive,inactive,–,–,–,16.7 µM (active),–,42.1 µM (active),inactive,33.4 µM (active),21.1 µM (active),–,inactive,inactive,inactive,–,–

# Reference: PubChem BioAssay (Tox21)
